From PubChem
miR122 inh = miR-122 inhibition in Huh7 cells | activation (reporter increase), % at 12.5 µM | Huh7 miR-122 Renilla luciferase sensor, 48 h; neutral wells = 0, positive control = 100 | AID 602342 | 340,000 tested, 0.3% active;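 active means mean replicate activation score at least 90 and every replicate individually at or above 90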;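 further: higher luciferase means less miR-122 activity so hits act as miR-122 inhibitors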
PAX8 reporter = inhibitors of PAX8 transcriptional activity in RMG-I cells; inhibition, % at 12.6 µM; RMG-I TPO-luciferase reporter, SteadyGlo, 24 h; 360,000 tested, 1.2% active; AID 652154;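 active means mean replicate inhibition at least 60% with every replicate also reaching 60%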;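 further: luciferase light reporting Pax8 driven TPO promoter activity; plate controls were median of neutral control wells for no effect and mitoxantrone controls for full effect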
Env fusion inh = HIV envelope-mediated fusion inhibition; HeLa-JRFL Env/CEM21 cell fusion, luciferase; inhibition, % at 12.3 µM; 360,000 tested, 1.1% active; AID 651610;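 active means mean replicate inhibition score of at least 50 and every replicate individually at or above 50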;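 further: 0% = plate neutral controls and 100% = maraviroc near 300 nM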
C2C12 statin = suppressors of simvastatin-induced myotoxicity in C2C12 myotubes | ATP luminescence, 48 h; scaled: DMSO 0, geranylgeraniol control 100 | rescue of ATP level, % at 7.49 µM | 330,000 tested, 0.78% active | AID 602340;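 active means mean ATP rescue above about 67%, or every replicate alone reaching that limit, limit read from the data, passing the limit was not always enough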;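 further: myotubes were challenged with 10 µM simvastatin during compound exposure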
GSIS activator = GLuc luminescence reporter in INS-1E cells, primary screen for activators of glucose-dependent secretion of insulin; AID 743287; INS-1E GLuc reporter insulin secretion, 2-3 h; activation, % at 16.6 µM; 370,000 tested, 0.61% active;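 active means lowest replicate activation of at least 40%, so every replicate reaches that level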;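 further: 0% = median of neutral control wells and 100% = median of IBMX positive control wells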
EWS-Fli block = EWS/Fli transcriptional activity inhibition. A673 NR0B1-luciferase reporter, viability-normalised. inhibition, % at 12.6 µM. 350,000 tested, 0.67% active. AID 651661;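 active means mean inhibition of at least 50% after viability correction, with every replicate also passing that limit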;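 further: firefly luciferase signal divided by Alamar Blue viability fluorescence both relative to DMSO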
The depositor's hits bear a star; i = inactive; ? = inconclusive; . = no result shown; + = active, no number; ! = not active in a repeat; [ ] = dose if it differs, or a comment. An excerpt weighted towards active compounds, which were near 3.1% of everything screened.

SMILES	miR122 inh	PAX8 reporter	Env fusion inh	C2C12 statin	GSIS activator	EWS-Fli block
Cc1noc(C)c1S(=O)(=O)N(C)C[C@@H]1Oc2ccc(NC(=O)NC3CCCCC3)cc2CC(=O)N([C@@H](C)CO)C[C@@H]1C	6.6[16.7 µM]	-4.9	62.0*[16.7 µM]	13.0	-9.9	-4.2
O=C(c1cccnc1)N1CCCCN2[C@H](CO)[C@H](c3ccc(C#Cc4cccnc4)cc3)[C@@H]2C1	8.0[16.7 µM]	-25.2	.	.	-5.1	-4.8
CCOc1ccc(S(=O)(=O)NCc2csc(C)n2)cc1	2.9	.	.	3.6	.	.
O=C(C[C@H]1C[C@H]2c3cc(NC(=O)NC4CCCCC4)ccc3O[C@H]2[C@@H](CO)O1)NCc1ccncc1	3.2[16.7 µM]	-6.3	-4.7[16.7 µM]	4.0	3.9	1.0
O=C1ON=C(c2ccccc2)/C1=C/c1ccc(OS(=O)(=O)c2ccccc2)cc1	.	107.9*	.	.	2.0	-5.9
COc1ccccc1-c1cc2nc(-c3ccccc3)cc(N3CCN(C(=O)c4ccco4)CC3)n2n1	-10.6	85.7*	-8.1	2.6	-3.9	-23.9
C[C@@H]1CN([C@@H](C)CO)C(=O)c2cccc(NC(=O)c3nc4ccccc4s3)c2O[C@@H]1CN(C)S(=O)(=O)c1ccc(Cl)cc1	-3.0[16.7 µM]	26.9	-15.1[16.7 µM]	16.4	1.3	-11.6
COc1ccccc1-c1ccc2n(c1=O)C[C@@H]1[C@@H](CO)[C@H](C(=O)NCc3ccccc3F)N[C@H]21	-4.1[16.7 µM]	14.3	.	8.9	4.2	-6.5
CCC1=NN(C(=O)c2ccccc2O)C(O)(c2ccccc2)C1 (stereo not drawn)	+	17.1	13.5	0.3	.	-12.6
Cc1ccc(N2C(=O)CCSC23C(=O)Nc2ccccc23)cc1 (stereo not drawn)	4.5	.	1.2	-22.0	.	.
COc1ccc(N2C(=O)CSC23C(=O)Nc2ccccc23)cc1 (stereo not drawn)	-15.1	-1.5	-45.4	109.6*	.	.
CCOc1ccc(C(=O)C(CCC(CN(C)C)C(=O)c2ccc(OCC)cc2)CN(C)C)cc1 (stereo not drawn)	.	112.0*	-114.2	.	-9.5	.
C[C@H]1CN([C@@H](C)CO)C(=O)c2cc(NC(=O)Nc3ccc(C(F)(F)F)cc3)ccc2O[C@@H]1CN(C)Cc1ccc(Cl)c(Cl)c1	0.4[16.7 µM]	.	.	-51.9	-2.5	57.9*
CC(SC(=S)N(C)Cc1cccs1)C(=O)O (stereo not drawn)	.	6.7	7.2	.	6.4	-3.0
C/C=C/c1ccc([C@@H]2[C@@H](CO)N3C(=O)CN(Cc4ccc(C)cc4)C[C@H]23)cc1	.	.	.	.	6.0	.
C[C@H](CO)N1C[C@H](C)[C@@H](CN(C)S(=O)(=O)c2ccc(Cl)cc2)Oc2ccc(NC(=O)Nc3ccccc3)cc2CC1=O	-5.8[16.7 µM]	?	.	-56.3	-14.4	6.9
Cc1ccc(S(=O)(=O)N2C[C@@H]3N[C@H](C2)C3c2ccc(/C=C/c3ccccc3)cc2)cc1 (stereo partly drawn)	.	58.1	.	.	502.3*!	-0.5
Cc1nc2scc(C)n2c(=O)c1S(=O)(=O)Nc1ccc(OC(F)(F)F)cc1	24.8	-10.8	55.2*	4.5	-35.7	3.0
C[C@@H]1CN([C@@H](C)CO)C(=O)c2cc(NC(=O)Nc3ccc(F)cc3)ccc2O[C@@H]1CN(C)Cc1ccc(Oc2ccccc2)cc1	17.8[16.7 µM]	74.6*	11.1[16.7 µM]	-11.1	-27.5	10.2
C[C@H]1CN([C@@H](C)CO)C(=O)c2cccc(NS(=O)(=O)c3ccc(Cl)cc3)c2O[C@H]1CN(C)Cc1ccc(C(=O)O)cc1	-2.4[16.7 µM]	.	21.3[16.7 µM]	.	3.1	-5.1
Nc1c(S(=O)(=O)c2ccccc2)cnc2c(-c3ccc(F)cc3)cnn12	-7.1	.	68.0*	-19.1	.	.
COc1ccc(Cl)cc1NC(=O)CN1C(=O)CCS(=O)(=O)c2ccccc21	.	.	.	2.4	.	.
O=S(=O)(NC1CC1)c1ccc(S(=O)(=O)N2CCCc3ccccc32)cc1	-2.8	.	68.6*	-1.4	-17.0	.
Cc1c(C(=O)Nc2ccc3c(c2)OCCO3)sc2nc(-c3ccccc3)cn12	.	.	57.0*	-27.9	-31.7	.
O=C(C[C@H]1C=C[C@@H](NC(=O)CCN2CCCCC2)[C@H](CO)O1)Nc1ccc(-c2ccccc2)cc1	33.8[16.7 µM]	-8.9	12.6[16.7 µM]	-11.8	11.6	-7.9
